Numbering of substitutions follows the chain as printed. In all, about 24,000 sequences were measured (“enrichment r”: median about 0.99, highest 2% from about 3.7 on). The full list was thinned out, with the highest values kept by preference.
T1: UNK ZnF1-3 (human, UniProt Q9C0B0 31-174)
T1 sequence: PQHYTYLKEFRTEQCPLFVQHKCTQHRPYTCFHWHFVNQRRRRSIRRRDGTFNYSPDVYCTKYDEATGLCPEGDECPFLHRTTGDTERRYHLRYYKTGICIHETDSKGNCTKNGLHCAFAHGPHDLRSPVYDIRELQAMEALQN

B1: 59350742_59359075_1706_CDS_ENSG00000157450_ENST00000557998|human|control|control (ssRNA)
RNA: GGGAGUUCUACAGUCCGACGAUCGUUCUGUGACGACCCUCCACAUGGUGAGUGCUGGGGACAGCAGGAAGGUAACCUUGGCAUUGCAGGAGGGCCAGUUUCCGUUACAGCACUAGAUGUAGUUCUCCUUGAGUCAUCUCCUAUCAACAGAGGAUUGAGCAUCA
B2: chr13:100518589:100518590:+_ENSG00000125246_ENST00000339105|hu_mus|FALSE|FALSE (ssRNA)
RNA: GGGAGUUCUACAGUCCGACGAUCUUCCCUUGACUGUCUGAGAAGUCCGUCUUCAUCUCGGAAGUCAAUGUACACAAGAUCUAUGGCUUGUAGGCCAAAGGCUUUUGCCGUGACAACAACCUUCUGCCGGGCAUAGAGGAUGUCCAACAGAGGAUUGAGCAUCA
B3: chr17:65337090:65337091:-_ENSG00000197170_ENST00000584008|hu_mus|FALSE|FALSE (ssRNA)
RNA: GGGAGUUCUACAGUCCGACGAUCCCAGUCAUUUAAUAAAUUAUUUGGAUCCUUGGGUCUCUGGAAGUUGAUGACUCCAGCCAACCUGUCUACUUUAGCAAAGAUGGUCUUGUUAACGACUAGAUUCGAGAGGAAAGCCUCUGACAACAGAGGAUUGAGCAUCA
B4: chr9:91093546:91093547:+_ENSG00000106723_ENST00000375859|hu_mus|FALSE|FALSE (ssRNA)
RNA: GGGAGUUCUACAGUCCGACGAUCUACAUCAUAAUUAUAAAAAUUACUUACAGAAUUAACAGUUGUACUGUGUAUACUUCUAAAUGCAGAGAACAGGGAACCGUCUACACGUUGUAUAAAAUAAAAUUAAAAUUAAAAAUGAAUCAACAGAGGAUUGAGCAUCA
B5: chr9:91093546:91093547:+_ENSG00000106723_ENST00000375859|hu_mus|motif|central (ssRNA)
RNA: B4 RNA with U80G, A81G
B6: chr12:35831226:35831227:+_ENSMUSG00000020590_ENSMUST00000048519|mus_mus|motif|central (ssRNA)
RNA: GGGAGUUCUACAGUCCGACGAUCUCAGCAGAAGACAUAUAGCCUCUUUGUGUCUAUGUUCAUCUGUGCAACAAGUGCACGGAAUAGAAUAAUUUUAUUAACCAGAGAAUACUGUACUCUACUCAUCGGUUAAACACUCUACACCAACAGAGGAUUGAGCAUCA
B7: chr1:10024197:10024198:-_ENSMUSG00000025917_ENSMUST00000027050|mus_mus|FALSE|FALSE (ssRNA)
RNA: GGGAGUUCUACAGUCCGACGAUCCAGCAUCUGUGUACUAACAUCAAUCCCGGAGAGCCAGCAGCCAUAACCAGGGUGGCUAUGAUACCAACCGAUUGCAUUCUCAAGGCGGCCAACCUGUUUGGCAUUUUCUAUGUAUGCAGCCAACAGAGGAUUGAGCAUCA
B8: chr1:225700702:225700703:-_ENSG00000154380_ENST00000366843|hu_hu|motif|central (ssRNA)
RNA: GGGAGUUCUACAGUCCGACGAUCACCAAUAGCAUUCCCUCCACUUGGGAAAGAGGUAUCCUCCAUCCGUGACACUUUCCGGAGUUUUGCUCCGGCAAUUGCAGCUGCAAGUCCAGUUAAAGGGCGAUUGUCUUCUGACAUGGACAACAGAGGAUUGAGCAUCA
B9: chr17:32491106:32491107:-_ENSMUSG00000024050_ENSMUST00000163107|mus_hu|FALSE|FALSE (ssRNA)
RNA: GGGAGUUCUACAGUCCGACGAUCAUCGAUAACCAAAAUGUGGCCACUGAAAAAAGUUAAAAGGUCAAUCAGCUCCUGGCUUCUAGCUGGCCCAGGAUUGCAAAAUAAAAAGAUCCACGUUCCUUAUUCUCUACACAAAACGCGCAACAGAGGAUUGAGCAUCA
B10: chr1:100342015:100342016:+_ENSG00000162688_ENST00000361915|hu_hu|motif|central (ssRNA)
RNA: GGGAGUUCUACAGUCCGACGAUCAGAUUCUUCCAUGGAGAAGUCUAUCUCUUCAAAUGGGAAAGUAAAAUACCUGGUAACGGAAGGAUGCUUUCUAGUGACAGGUCCUAGUUUUGGACCAUGGCCAGCCAGUCGUUCAUAAAACAACAGAGGAUUGAGCAUCA
B11: chr6:21597833:21597834:+_ENSG00000124766_ENST00000244745|hu_mus|FALSE|FALSE (ssRNA)
RNA: GGGAGUUCUACAGUCCGACGAUCAAAGUUAAAACUCUAGCCCUUCAGUGAAGGAGACGUAAAAUGGCGUGGGUAACAACACUAGAAAAAAAAAAAAAACGAAGAAAAAGAAAGAAAAUAAAAAAGAAGAUAAAGAAACGAGGUCAACAGAGGAUUGAGCAUCA
B12: chr6:21597833:21597834:+_ENSG00000124766_ENST00000244745|hu_mus|motif|central (ssRNA)
RNA: B11 RNA with U82G, A83G
B13: chr14:78183846:78183847:+_ENSG00000119705_ENST00000557342|hu_hu|hu_hu_hu_mus_False|58_98 (ssRNA)
RNA: GGGAGUUCUACAGUCCGACGAUCUCUCAGAAAUCUUUCUUUCUUUUAUGUUUGAGCUCCGUGCAAAGCCUUUGCUCUUCUAGUGUGAACGUGGAUCUAUGGGAGGGAAAGCACUGUCAGAAAAGGUAAUUUUUUUUUUAAAGACAACAGAGGAUUGAGCAUCA
B14: chr2:48026839:48026840:+_ENSG00000116062_ENST00000540021|hu_hu|hu_hu_hu_mus_False|28_88 (ssRNA)
RNA: GGGAGUUCUACAGUCCGACGAUCAUAGUGAGCCACUAGCGUCCUAAAUCUCGAACAGUGGCGGUCAUCCGAAAACUGGCCGAUGAAAAACUUGCCCAGUGAAGUGUCAACAAAGCAAACACCAUACACACGAGUGUGACCAGACAACAGAGGAUUGAGCAUCA

target: T1, UNK ZnF1-3; assay: nsRBNS (natural sequence RNA bind-n-seq); RBNS binding buffer (assumed for nsRBNS): 25 mM Tris pH 7.5, 150 mM KCl, 3 mM MgCl2, 0.01% Triton X-100, 500 ug/ml BSA, 20 U/ml SUPERase-In, 4 C; UNK is unkempt and MSI1 is Musashi-1; names of the RNAs are library labels; protein concentration not given here; high values mean tight binding

Binder	binding signal [enrichment R]
B1	0.898
B2	0.641
B3	1.07
B4	7.07
B5	4.68
B6	0.463
B7	1.5
B8	0.794
B9	1.24
B10	0.918
B11	7.3
B12	5.74
B13	1.14
B14	1.25

Source: article PMC12136788
